The source of these data is paper PMC12820563, “FoxP3 forms a head-to-head dimer in vivo and stabilizes its multimerization on adjacent microsatellites”.

The full ranking holds about 16,000 sequences; the median of “rpm ratio (pull-down/input)” is about 0.5, and the highest 2% start at about 5.5. The full list was thinned out, with the highest values kept by preference.

The test deals with T1, MBP-FoxP3dN (Mus musculus, UniProt Q99JB6 188-423).
T1 sequence: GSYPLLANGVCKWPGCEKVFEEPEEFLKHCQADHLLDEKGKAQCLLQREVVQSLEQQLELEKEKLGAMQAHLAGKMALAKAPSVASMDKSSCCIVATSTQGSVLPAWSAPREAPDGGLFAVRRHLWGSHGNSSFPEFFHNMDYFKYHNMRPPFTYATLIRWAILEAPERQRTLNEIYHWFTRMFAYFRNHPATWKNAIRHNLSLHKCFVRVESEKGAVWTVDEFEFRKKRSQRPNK
The experiment in a line: PD-seq (MBP pull-down with sequencing); 20 mM Tris-HCl pH 7.5, 100 mM NaCl, 1.5 mM MgCl2, 0.4 uM protein, 0.1 uM dsDNA library, 30 min, room temperature, amylose pull-down; high values mean tight binding. To be noted: protein: recombinant; tags: His6-MBP; chain copies: 2; dsDNA, one strand shown. The gist of the method:
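Binding is the reads-per-million enrichment of pull-down relative to input, pooled across replicates. For this, 0.4 µM His6-MBP-tagged mouse FoxP3 or FoxP1 fragment lacking the N-terminus, made in E. coli, was incubated with 0.1 µM Klenow-filled double-stranded degenerate DNA library for 30 min at room temperature in Tris pH 7.5 buffer with NaCl and MgCl2. Complexes bound to amylose resin were washed three times before proteinase K released the DNA for PCR barcoding and Illumina sequencing.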
Take “GATGATTGTTCTCCCAGCTGATGAATTACGTACATCGAGTAAACAAATTTTCCTAATCTTTCTGTTCAAGCGCCATCTAC”: the binding signal was 0.647 RPM ratio (pull-down/input).
As for “GATGATTGTTCTCCCAGCTGATGAATTTTTTCAATCGAGTAAACAAATTTTCCTAATCTTTCTGTTCAAGCGCCATCTAC”, the figure is 0.247 RPM ratio (pull-down/input).
As for “GATGATTGTTCTCCCAGCTGATGAATTGCCCAACTCGAGTAAACAAATTTTCCTAATCTTTCTGTTCAAGCGCCATCTAC”, the figure is 0.42 RPM ratio (pull-down/input); as for “GATGATTGTTCTCCCAGCTGATGAATTGGTGCTTTCGAGTAAACAAATTTTCCTAATCTTTCTGTTCAAGCGCCATCTAC”, 1.06 RPM ratio (pull-down/input).
For “GATGATTGTTCTCCCAGCTGATGAATTTTGCGTATCGAGTAAACAAATTTTCCTAATCTTTCTGTTCAAGCGCCATCTAC” the value was 3.74 RPM ratio (pull-down/input).
With “GATGATTGTTCTCCCAGCTGATGAATTTCCCATGTCGAGTAAACAAATTTTCCTAATCTTTCTGTTCAAGCGCCATCTAC”, the binding signal is 0.287 RPM ratio (pull-down/input).
In the case of “GATGATTGTTCTCCCAGCTGATGAATTTTCGCATTCGAGTAAACAAATTTTCCTAATCTTTCTGTTCAAGCGCCATCTAC”, the binding signal was 6.27 RPM ratio (pull-down/input).
For “GATGATTGTTCTCCCAGCTGATGAATTCAATTGTTCGAGTAAACAAATTTTCCTAATCTTTCTGTTCAAGCGCCATCTAC” the value was 3.36 RPM ratio (pull-down/input).
For “GATGATTGTTCTCCCAGCTGATGAATTGTCTTCTTCGAGTAAACAAATTTTCCTAATCTTTCTGTTCAAGCGCCATCTAC” the value was 0.478 RPM ratio (pull-down/input); for “GATGATTGTTCTCCCAGCTGATGAATTACTCATCTCGAGTAAACAAATTTTCCTAATCTTTCTGTTCAAGCGCCATCTAC”, 0.431 RPM ratio (pull-down/input); for “GATGATTGTTCTCCCAGCTGATGAATTTATTATTTCGAGTAAACAAATTTTCCTAATCTTTCTGTTCAAGCGCCATCTAC”, 5.57 RPM ratio (pull-down/input).
In the case of “GATGATTGTTCTCCCAGCTGATGAATTAGCTGCTTCGAGTAAACAAATTTTCCTAATCTTTCTGTTCAAGCGCCATCTAC”, the binding signal is 0.674 RPM ratio (pull-down/input).
As for “GATGATTGTTCTCCCAGCTGATGAATTCATACTATCGAGTAAACAAATTTTCCTAATCTTTCTGTTCAAGCGCCATCTAC”, the figure is 0.534 RPM ratio (pull-down/input).
As for “GATGATTGTTCTCCCAGCTGATGAATTTGCCATGTCGAGTAAACAAATTTTCCTAATCTTTCTGTTCAAGCGCCATCTAC”, the figure is 1.45 RPM ratio (pull-down/input); as for “GATGATTGTTCTCCCAGCTGATGAATTGCGCATTTCGAGTAAACAAATTTTCCTAATCTTTCTGTTCAAGCGCCATCTAC”, 8.05 RPM ratio (pull-down/input); as for “GATGATTGTTCTCCCAGCTGATGAATTGAACGGGTCGAGTAAACAAATTTTCCTAATCTTTCTGTTCAAGCGCCATCTAC”, 0.23 RPM ratio (pull-down/input).
As for “GATGATTGTTCTCCCAGCTGATGAATTTCTTGCCTCGAGTAAACAAATTTTCCTAATCTTTCTGTTCAAGCGCCATCTAC”, the figure is 0.494 RPM ratio (pull-down/input); as for “GATGATTGTTCTCCCAGCTGATGAATTGCGCCTGTCGAGTAAACAAATTTTCCTAATCTTTCTGTTCAAGCGCCATCTAC”, 6.14 RPM ratio (pull-down/input); as for “GATGATTGTTCTCCCAGCTGATGAATTTTGCCCTTCGAGTAAACAAATTTTCCTAATCTTTCTGTTCAAGCGCCATCTAC”, 1.57 RPM ratio (pull-down/input).
For “GATGATTGTTCTCCCAGCTGATGAATTCACTTGTTCGAGTAAACAAATTTTCCTAATCTTTCTGTTCAAGCGCCATCTAC”, the binding signal is 1.02 RPM ratio (pull-down/input).
For “GATGATTGTTCTCCCAGCTGATGAATTCTGGGGGTCGAGTAAACAAATTTTCCTAATCTTTCTGTTCAAGCGCCATCTAC” the value was 0.456 RPM ratio (pull-down/input); for “GATGATTGTTCTCCCAGCTGATGAATTCGCGCCATCGAGTAAACAAATTTTCCTAATCTTTCTGTTCAAGCGCCATCTAC”, 2.63 RPM ratio (pull-down/input); for “GATGATTGTTCTCCCAGCTGATGAATTATTCCTATCGAGTAAACAAATTTTCCTAATCTTTCTGTTCAAGCGCCATCTAC”, 0.365 RPM ratio (pull-down/input).
As for “GATGATTGTTCTCCCAGCTGATGAATTGCCGCATTCGAGTAAACAAATTTTCCTAATCTTTCTGTTCAAGCGCCATCTAC”, the binding signal is 7.28 RPM ratio (pull-down/input).
For “GATGATTGTTCTCCCAGCTGATGAATTGATCAGGTCGAGTAAACAAATTTTCCTAATCTTTCTGTTCAAGCGCCATCTAC” the value was 0.232 RPM ratio (pull-down/input); for “GATGATTGTTCTCCCAGCTGATGAATTCTGTAGGTCGAGTAAACAAATTTTCCTAATCTTTCTGTTCAAGCGCCATCTAC”, 0.948 RPM ratio (pull-down/input).
For “GATGATTGTTCTCCCAGCTGATGAATTATAGAACTCGAGTAAACAAATTTTCCTAATCTTTCTGTTCAAGCGCCATCTAC” the value was 0.249 RPM ratio (pull-down/input); for “GATGATTGTTCTCCCAGCTGATGAATTGTTATTATCGAGTAAACAAATTTTCCTAATCTTTCTGTTCAAGCGCCATCTAC”, 5.54 RPM ratio (pull-down/input); for “GATGATTGTTCTCCCAGCTGATGAATTTAGTTTCTCGAGTAAACAAATTTTCCTAATCTTTCTGTTCAAGCGCCATCTAC”, 2.13 RPM ratio (pull-down/input).
For “GATGATTGTTCTCCCAGCTGATGAATTTTGCTTATCGAGTAAACAAATTTTCCTAATCTTTCTGTTCAAGCGCCATCTAC” the value was 6.46 RPM ratio (pull-down/input); for “GATGATTGTTCTCCCAGCTGATGAATTTTTTTGTTCGAGTAAACAAATTTTCCTAATCTTTCTGTTCAAGCGCCATCTAC”, 0.472 RPM ratio (pull-down/input).
With “GATGATTGTTCTCCCAGCTGATGAATTTGTAATCTCGAGTAAACAAATTTTCCTAATCTTTCTGTTCAAGCGCCATCTAC”, the binding signal is 3.82 RPM ratio (pull-down/input).
“GATGATTGTTCTCCCAGCTGATGAATTTGCGCATTCGAGTAAACAAATTTTCCTAATCTTTCTGTTCAAGCGCCATCTAC”: the binding signal was 7.07 RPM ratio (pull-down/input).
For “GATGATTGTTCTCCCAGCTGATGAATTTGCATGATCGAGTAAACAAATTTTCCTAATCTTTCTGTTCAAGCGCCATCTAC” the value was 1.63 RPM ratio (pull-down/input); for “GATGATTGTTCTCCCAGCTGATGAATTATGCGCGTCGAGTAAACAAATTTTCCTAATCTTTCTGTTCAAGCGCCATCTAC”, 3.33 RPM ratio (pull-down/input).
For “GATGATTGTTCTCCCAGCTGATGAATTATATGTATCGAGTAAACAAATTTTCCTAATCTTTCTGTTCAAGCGCCATCTAC” the value was 2.22 RPM ratio (pull-down/input); for “GATGATTGTTCTCCCAGCTGATGAATTTTTATTTTCGAGTAAACAAATTTTCCTAATCTTTCTGTTCAAGCGCCATCTAC”, 0.838 RPM ratio (pull-down/input).
